Values joined by “and” are separate entries in the source; they are usually repeats but may differ in a detail not shown here. Identical values can stand only once. Results filed as inconclusive are left out. More than one record can exist for a structure, and the calls need not agree. Active and inactive are the calls of the source. Rule for the calls: active = hit-call score of the fitted dose curve at least 0.9, where 1 is the maximum; inconclusive = response in the unintended direction; inactive = score below 0.9.
Columns and labels:
[1] = test system: chicken Androgen Receptor (AR), gene 422165; experiment: ATG_chAR_XSP2: Attagene TRANS-FACTORIAL Multi-Species (XSP2) HepG2 Assay for chicken Androgen Receptor (AR) (AID 2283819);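 note: hits raise reporter mRNA above DMSO so potency is for activation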
Summary of the method: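 Readout is reporter mRNA induction via RT-PCR/capillary electrophoresis after 24 h chemical exposure, positive direction relative to DMSO. Transiently transfected HepG2 express chimeric chicken AR–GAL4; AR stimulated by 3 nM 6-alpha-fluorotestosterone and 1.5 nM norgestrel.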

[2] = ATG_M_19_XSP2: Attagene TRANS-FACTORIAL Multi-Species (XSP2) HepG2 Assay for M32 Transcription Factor (Internal Marker) (AID 2283822)
Summary of the method: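 Internal background marker in a multi-species nuclear receptor TRANS panel: transfected HepG2 cells exposed 24 h, with 3 nM 6-alpha-fluorotestosterone and 1.5 nM norgestrel present. Readout is RT-PCR of reporter transcripts resolved by capillary electrophoresis, gain-of-signal versus DMSO.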

[3] = test system: zebrafish Estrogen Receptor (ER2b), gene 317733; experiment: ATG_zfER2b_XSP2: Attagene TRANS-FACTORIAL Multi-Species (XSP2) HepG2 Assay for zebrafish Estrogen Receptor (ER2b) (AID 2283823);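 note: fitted upward as reporter gain over DMSO so potency reflects activation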
Summary of the method: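 In this multiplexed trans-activation format, HepG2 cells expressing exogenous NR-Gal4 fusions drive GAL4-UAS reporters. Exposure lasts 24 h, and reporter mRNA induction is read by RT-PCR with capillary electrophoresis detection.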

[4] = ATG_M_32_XSP2: Attagene TRANS-FACTORIAL Multi-Species (XSP2) HepG2 Assay for M19 Transcription Factor (Internal Marker) (AID 2283826)
Protocol: (§1) ATG_XSP2_multi-species_TRANS is a cell-based, multiplexed assay created by modifying the existing Attagene TRANS-FACTORIAL system to include a panel of nuclear receptors from some or all the following species: human (Homo sapiens), mouse (Mus musculus), frog (Xenopus laevis), zebrafish (Danio rerio), chicken (Gallus gallus), and turtle (Chrysemys picta). The ECOTOX-FACTORIAL format uses HepG2, a human liver cell line, with measurements taken at 24 hours after chemical dosing in a 24-well plate. Xsp2 included 3 nM 6-alpha-fluorotestosterone and 1.5 nM norgestrel to stimulate the androgen receptor.ATG_M_32_XSP2 is one of 29 assay components measured or calculated from the ATG_XSP2_multi-species_TRANS assay. It is designed to make measurements of mRNA induction, a form of inducible reporter, as detected with fluorescence intensity signals by Reverse transcription polymerase chain reaction (RT-PCR) and Capillary electrophoresis technology.This assay endpoint, ATG_M_32_XSP2, was analyzed in the positive analysis fitting direction relative to DMSO as the negative control and baseline of activity. […] Furthermore, this assay endpoint can be referred to as a secondary readout, because this assay has produced multiple assay endpoints where this one serves a background control function. […]

[5] = test system: frog Estrogen Receptor (ER2), gene 100174814; experiment: ATG_frER2_XSP2: Attagene TRANS-FACTORIAL Multi-Species (XSP2) HepG2 Assay for frog Estrogen Receptor (ER2) (AID 2283828)
Summary of the method: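 Read-out: reporter transcript levels by RT-PCR with 6-FAM primer extension, HpaI digestion and capillary electrophoresis, scored as induction over DMSO control. Transfected HepG2 carrying Xenopus ER2–GAL4 chimera; compounds incubated 24 h.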

[6] = test system: zebrafish Estrogen Receptor (ER2a), gene 317734; experiment: ATG_zfER2a_XSP2: Attagene TRANS-FACTORIAL Multi-Species (XSP2) HepG2 Assay for zebrafish Estrogen Receptor (ER2a) (AID 2283818);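 note: hits raise reporter mRNA so AC50 reflects activation of zebrafish ER2a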
Summary of the method: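 Multiplexed trans-reporter readout: RT-PCR then capillary electrophoresis of reporter transcripts after 24 h compound treatment. Human HepG2 carries transfected zebrafish ER2a-Gal4 chimera; 3 nM 6-alpha-fluorotestosterone plus 1.5 nM norgestrel present. Induction scored against DMSO.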

[7] = test system: frog Estrogen Receptor (ER), gene 398734; experiment: ATG_frER1_XSP2: Attagene TRANS-FACTORIAL Multi-Species (XSP2) HepG2 Assay for frog Estrogen Receptor (ER) (AID 2283821);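 note: hits raise reporter mRNA above DMSO baseline so potency means agonist or activator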
Protocol: ATG_XSP2_multi-species_TRANS is a cell-based, multiplexed assay created by modifying the existing Attagene TRANS-FACTORIAL system to include a panel of nuclear receptors from some or all the following species: human (Homo sapiens), mouse (Mus musculus), frog (Xenopus laevis), zebrafish (Danio rerio), chicken (Gallus gallus), and turtle (Chrysemys picta). The ECOTOX-FACTORIAL format uses HepG2, a human liver cell line, with measurements taken at 24 hours after chemical dosing in a 24-well plate. Xsp2 included 3 nM 6-alpha-fluorotestosterone and 1.5 nM norgestrel to stimulate the androgen receptor.ATG_frER1_XSP2 is one of 29 assay components measured or calculated from the ATG_XSP2_multi-species_TRANS assay. It is designed to make measurements of mRNA induction, a form of inducible reporter, as detected with fluorescence intensity signals by Reverse transcription polymerase chain reaction (RT-PCR) and Capillary electrophoresis technology.The assay endpoint ATG_frER1_XSP2 was analyzed in the positive analysis fitting direction relative to DMSO as the negative control and baseline of activity. Using a type of inducible reporter, measures of mRNA for gain-of-signal activity can be used to understand the reporter gene at the transcription factor-level as they relate to the gene ER. Furthermore, this assay endpoint can be referred to as a primary readout, because this assay has produced multiple assay endpoints where this one serves a reporter gene function. To generalize the intended target to other relatable targets, this assay endpoint is annotated to the nuclear receptor intended target family, where the subfamily is steroidal.
Human liver HepG2 cells are transiently transfected with multiple reporter transcription units (MRTUs) in 6-well plates using FuGene 6 reagent (Roche; 3 ml FuGene/1 mg DNA). The MRTU constructs are regulated by a cis-regulating element (promoter). […] A major difference between the CIS and TRANS system is that in CIS activities of endogenous TFs are measured, whereas the TRANS assay evaluates changes in activities of exogenous, chimeric NR-Gal4 proteins. […] At the end of 24 hour incubation, total RNA was isolated using TriZol reagent (Invitrogen). The isolated RNA is then reverse-transcribed using oligo(dT) primer and Mo-MLV reverse transcriptase (Invitrogen) with DNAse I (Ambion) treatment for 30 min. The one-tenth of the produced cDNA was amplified by PCR using Taq DNA polymerase (Invitrogen) and two reporter sequence-specific primers. The PCR products were fluorescently labeled by primer extension with 6-arboxyfluorescein (6-FAM) 5'-labeled reporter sequence-specific primer (2 min at 95 C, 20 s at 68 C and 10 min at 72 C) and these products were digested with 5U of HpaI (New England Biolabs) for 2h at 37 C. The fragments were purified using Qiaquick PCR columns (Qiagen), analyzed on an ABI 3130xL genetic analyzer (Applied Biosystems) with peak positions identified by using a set of X-rhodamine (ROX)-labeled MapMarker1000 molecular weight standards (BioVentures). The raw capillary electrophoresis data was processed using Attagraph software (Attagene).

[8] = test system: zebrafish Androgen Receptor (AR), gene 100005148; experiment: ATG_zfAR_XSP2: Attagene TRANS-FACTORIAL Multi-Species (XSP2) HepG2 Assay for zebrafish Androgen Receptor (AR) (AID 2283825);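 note: hits raise reporter mRNA above DMSO so AC50 reflects agonist-type gain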
Summary of the method: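 After 24 h compound exposure in medium with 3 nM 6-alpha-fluorotestosterone plus 1.5 nM norgestrel, HepG2 cells carrying zebrafish AR–GAL4 reporter constructs were assessed for reporter mRNA gain by RT-PCR and capillary electrophoresis.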

[9] = test system: frog Androgen Receptor (AR), gene 399456; experiment: ATG_frAR_XSP2: Attagene TRANS-FACTORIAL Multi-Species (XSP2) HepG2 Assay for frog Androgen Receptor (AR) (AID 2283824);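 note: reporter mRNA from GAL4-UAS units driven by Xenopus AR-Gal4 chimera; actives raise reporter signal above DMSO so AC50 reflects agonist-like induction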
Summary of the method: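 Reporter transcript induction, read by RT-PCR with fluorescent capillary electrophoresis, in human liver HepG2 cells carrying an exogenous Xenopus AR-Gal4 fusion and GAL4-driven reporters; chemical exposure 24 hours, activity scored upward against DMSO controls.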

[10] = target: Estrogen receptor (Homo sapiens) (UniProt P03372); experiment: ATG_hERa_XSP2: Attagene TRANS-FACTORIAL Multi-Species (XSP2) HepG2 Assay for human Estrogen Receptor (ERa) (AID 2283827)
Estrogen receptor (Homo sapiens), sequence (P03372 whole entry, looked up): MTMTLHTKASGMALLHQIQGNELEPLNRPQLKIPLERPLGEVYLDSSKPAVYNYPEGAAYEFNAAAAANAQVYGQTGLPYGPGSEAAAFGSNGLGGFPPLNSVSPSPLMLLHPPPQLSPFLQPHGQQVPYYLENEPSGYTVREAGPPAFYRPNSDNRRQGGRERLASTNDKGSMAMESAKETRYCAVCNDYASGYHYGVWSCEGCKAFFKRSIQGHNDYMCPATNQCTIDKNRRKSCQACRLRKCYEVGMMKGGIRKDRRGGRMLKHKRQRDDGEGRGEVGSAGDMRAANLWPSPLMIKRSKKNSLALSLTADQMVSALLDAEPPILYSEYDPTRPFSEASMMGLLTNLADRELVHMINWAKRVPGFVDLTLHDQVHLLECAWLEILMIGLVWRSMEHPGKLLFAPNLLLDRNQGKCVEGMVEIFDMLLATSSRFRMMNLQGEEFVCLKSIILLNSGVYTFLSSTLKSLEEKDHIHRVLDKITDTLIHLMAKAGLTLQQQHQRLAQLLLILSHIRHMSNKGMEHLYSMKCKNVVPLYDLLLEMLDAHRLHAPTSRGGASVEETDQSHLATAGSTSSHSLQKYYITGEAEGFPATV
Protocol: as §1, with “receptor.ATG_hERa_XSP2” for “receptor.ATG_M_32_XSP2”, “technology.The” for “technology.This”, “endpoint ATG_hERa_XSP2” for “endpoint, ATG_M_32_XSP2,”, “primary” for “secondary”, “reporter gene” for “background control”

For O=c1oc2ccccc2c(O)c1C(CC(O)c1ccc(-c2ccc(Br)cc2)cc1)c1ccccc1 (centres undefined), the outcome [1] was “inactive”, the outcome [2] was “inactive” and the outcome [3] was “inactive”. The outcome [4] was “inactive” and the outcome [5] was “inactive”.
For COCCl, the AC50 [6] was 34.8 µM (active), the outcome [6] was “inactive” and the outcome [1] was “inactive”. For the same molecule, the AC50 [7] was 19.8 µM (active), the outcome [7] was “inactive” and the outcome [2] was “inactive”. The AC50 [3] was 65.6 µM (active), the outcome [3] was “inactive” and the outcome [8] was “inactive”. For the same molecule, the AC50 [5] was 61.9 µM (active) and the outcome [5] was “inactive”.
For Oc1cc(Cl)c(Cl)cc1Cl, the AC50 [6] was 21.9 µM (active), the outcome [6] was “inactive” and the AC50 [1] was 6.4 µM (active) and 3.09 µM (active). For the same molecule, the AC50 [7] was 18.8 µM (active), the outcome [7] was “inactive” and the outcome [2] was “inactive”. The AC50 [3] was 68.6 µM (active) and 22.9 µM (active), the AC50 [9] was 5.4 µM (active) and 2.63 µM (active) and the AC50 [5] was 24.5 µM (active) and 19.2 µM (active).
In the case of [Cl][Sn]([c]1ccccc1)([c]1ccccc1)[c]1ccccc1, the AC50 [7] is reported as 0.925 µM (active), the outcome [3] is reported as “inactive” and the outcome [8] is reported as “inactive”. The outcome [4] was “inactive”, the outcome [10] was “inactive” and the outcome [5] was “inactive”.
With CC(O)(CS(=O)(=O)c1ccc(F)cc1)C(=O)Nc1ccc(C#N)c(C(F)(F)F)c1 (centres undefined) the outcome [6] was “inactive”, the outcome [7] was “inactive” and the AC50 [3] was 50.4 µM (active). For the same molecule, the outcome [3] was “inactive”, the outcome [10] was “inactive” and the outcome [5] was “inactive”.
With CCOP(=S)(OCC)O/N=C(\C#N)c1ccccc1 the AC50 [6] was 4.38 µM (active), the outcome [6] was “inactive” and the AC50 [1] was 17.8 µM (active). For the same molecule, the outcome [1] was “inactive”, the outcome [7] was “inactive” and the AC50 [3] was 19 µM (active) and 8.31 µM (active). For the same molecule, the AC50 [5] was 16.1 µM (active) and 2.28 µM (active).
